# Several values for one entry are separate records, joined by “and”; a condition that tells them apart may be missing. Equal entries are not always repeated.
# Biological target: Tyrosine-protein kinase Lyn (Homo sapiens) (UniProt P07948);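 further: kinase tested as its LYN B splice variant, values given as mean percent inhibition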
# Details: at 1 µM
# Sequence of Tyrosine-protein kinase Lyn (Homo sapiens) (P07948 2-512 limits assumed): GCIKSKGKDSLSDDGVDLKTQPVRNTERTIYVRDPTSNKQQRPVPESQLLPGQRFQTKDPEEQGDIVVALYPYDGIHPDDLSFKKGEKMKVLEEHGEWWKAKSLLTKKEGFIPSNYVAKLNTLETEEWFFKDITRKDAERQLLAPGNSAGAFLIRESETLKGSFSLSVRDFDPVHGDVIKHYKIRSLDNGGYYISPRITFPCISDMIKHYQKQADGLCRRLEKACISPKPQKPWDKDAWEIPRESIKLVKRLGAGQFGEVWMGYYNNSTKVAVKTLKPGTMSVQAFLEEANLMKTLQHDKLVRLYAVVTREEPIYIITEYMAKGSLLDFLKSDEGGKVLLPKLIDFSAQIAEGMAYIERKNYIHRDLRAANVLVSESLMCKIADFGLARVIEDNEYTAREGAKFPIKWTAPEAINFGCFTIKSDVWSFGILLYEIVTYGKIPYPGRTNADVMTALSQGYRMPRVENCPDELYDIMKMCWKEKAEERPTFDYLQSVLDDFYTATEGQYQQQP
row,Compound,inhibition
1,CCCNc1cccc(-n2ncc3c(N/N=C/c4ccncc4)ncnc32)c1,64.8%
2,Cc1nnc(-c2cccc(-c3ccc(C(=O)NCC4CC4)cc3)c2)o1,5.48%
3,Cc1ccc(-c2cc3c(NC(=O)C4CC4)ncnc3o2)cc1,5.69%
4,Cc1cc(O)cc(C)c1/C=C/c1cncc(C(=O)OC(C)(C)C)c1,53.4%
5,COc1ccc(Nc2ncc(-c3ccccc3)o2)cc1OC,32.9%
6,COC(=O)Nc1nc2ccc(Oc3ccc(NC(=O)Nc4cc(C(F)(F)F)ccc4F)cc3)cc2s1,66.5%
7,O=C1Nc2ccccc2/C1=C1\CCc2cc(O)ccc21,9.08%
8,O=C(Nc1n[nH]c2nnc(-c3cccnc3)cc12)C1CC1,1.61%
9,c1cnn2ncc(-c3ccnc(NCCCN4CCOCC4)n3)c2c1,0.53%
10,Cc1c2ccc(N(C)c3ccnc(Nc4cccc(S(N)(=O)=O)c4)n3)cc2nn1C,80.7%
11,CNC(=O)c1sc(-n2cnc3cc(OC)c(OC)cc32)cc1OCc1ccccc1C(F)(F)F,7.2%
12,CC1=C(C(=O)Nc2ccc3[nH]nc(C)c3c2)C(c2ccc(C(F)(F)F)cc2)CC(=O)N1 (configuration not stated),3.89%
13,Nc1nonc1-c1nc2cnccc2n1C1CC1,4.2% and 2.36%
14,COC(=O)Nc1nc2cc(Oc3ccc(NC(=O)Nc4ccccc4)cc3)ccc2[nH]1,6.73%
15,Nc1nccc(-c2c(-c3ccc(F)cc3)ncn2C2CCNCC2)n1,7.55% and 6.33%
16,COc1cccc(-n2ncc3c(N/N=C/c4ccc(C(=O)NCCN(C)C)cc4)ncnc32)c1,86.3%

row,Compound,inhibition
1,COc1c(C(N)=O)cc(-c2ccc(Cl)cc2)cc1-c1ccc(S(N)(=O)=O)cc1,3.95%
2,Fc1ccc(Nc2nccc(-c3c(-c4ccc(C(F)(F)F)cc4)nn4ncccc34)n2)cc1F,0.38%
3,CCN1CCC(C(=O)Nc2n[nH]c3nnc(-c4cccc(F)c4F)cc23)CC1,0.66%
4,c1ccc(-c2n[nH]cc2-c2ccnc(-c3ccc(OCCn4ccnc4)cc3)c2)nc1,12.3%
5,CS(=O)(=O)CCNCc1ccoc1-c1ccc2ncnc(Nc3ccc(OCc4ccccc4)cc3)c2c1,4.32%
6,CCn1c(-c2nonc2N)nc2cncc(C(=O)NCCNC)c21,4.46%
7,CS(=O)(=O)CCNCc1ccc(-c2ccc3ncnc(Nc4ccc(OCc5ccccc5)cc4)c3c2)o1,8.36%
8,COc1cccc(Nc2nccc(-c3cnn4ncccc34)n2)c1,11.3%
9,CC1(C)CC(n2cnc(-c3ccc(F)cc3)c2-c2ccnc(N)n2)CC(C)(C)N1,0.86%
10,NC(=O)c1ccc2c(-c3ccnc(NCCCO)n3)c(-c3ccc(F)cc3)nn2c1,10.6%
11,CN1CCC(C(=O)Nc2n[nH]c3nc(-c4ccc(O)cc4)c(Br)cc23)CC1,6.26% and 2.78%
12,CS(=O)(=O)Nc1ccc(-c2cc(-c3ccccc3)cc(C(N)=O)c2N)cc1,0.8%
13,CNC(=O)c1ncccc1Nc1nc(Nc2cc3c(cc2OC)CCCN3C(=O)CN(C)C)nc2[nH]ccc12,3.27%
14,O=C(O[C@H]1CN[C@H](C#Cc2cc3ncnc(Nc4ccc5c(ccn5Cc5cc(F)ccc5F)c4)c3s2)C1)N1CCOCC1,1.87%
15,COc1cc(N2CCN(C(C)C)CC2)ccc1Nc1nc(Nc2cccc3ncccc23)c2cc[nH]c2n1,2.18%

# Biological target: T1, Tyrosine-protein kinase Mer (Homo sapiens) (UniProt Q12866);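 further: reported value is a mean inhibition of MER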
# T1 sequence (whole entry): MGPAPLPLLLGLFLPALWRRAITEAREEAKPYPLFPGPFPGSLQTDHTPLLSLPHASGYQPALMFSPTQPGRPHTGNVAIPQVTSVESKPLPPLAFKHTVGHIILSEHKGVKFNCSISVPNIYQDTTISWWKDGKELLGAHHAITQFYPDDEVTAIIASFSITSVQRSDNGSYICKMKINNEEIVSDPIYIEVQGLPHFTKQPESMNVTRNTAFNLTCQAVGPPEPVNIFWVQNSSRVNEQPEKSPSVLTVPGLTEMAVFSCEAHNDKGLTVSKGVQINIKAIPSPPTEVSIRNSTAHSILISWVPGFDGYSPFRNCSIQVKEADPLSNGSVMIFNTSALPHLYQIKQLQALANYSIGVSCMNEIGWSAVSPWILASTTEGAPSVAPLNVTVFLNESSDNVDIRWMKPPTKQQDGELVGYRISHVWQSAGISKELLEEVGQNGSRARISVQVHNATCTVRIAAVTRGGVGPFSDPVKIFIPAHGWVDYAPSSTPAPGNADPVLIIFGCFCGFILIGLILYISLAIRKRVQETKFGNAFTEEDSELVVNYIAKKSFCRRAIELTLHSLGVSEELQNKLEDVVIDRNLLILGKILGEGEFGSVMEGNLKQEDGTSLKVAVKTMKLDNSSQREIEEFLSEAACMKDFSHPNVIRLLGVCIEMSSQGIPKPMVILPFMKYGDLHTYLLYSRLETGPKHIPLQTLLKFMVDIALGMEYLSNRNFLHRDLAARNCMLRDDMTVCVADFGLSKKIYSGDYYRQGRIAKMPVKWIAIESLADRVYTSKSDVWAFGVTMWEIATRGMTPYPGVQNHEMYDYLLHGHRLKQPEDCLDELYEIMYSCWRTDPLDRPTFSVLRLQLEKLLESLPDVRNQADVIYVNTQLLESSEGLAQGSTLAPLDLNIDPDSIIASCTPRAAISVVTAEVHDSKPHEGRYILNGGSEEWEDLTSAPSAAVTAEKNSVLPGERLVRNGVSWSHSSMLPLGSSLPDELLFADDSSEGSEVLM
# Details: at 0.1 µM
row,Compound,inhibition
1,CCCNc1cccc(-n2ncc3c(N/N=C/c4ccncc4)ncnc32)c1,6.21%
2,Cc1nnc(-c2cccc(-c3ccc(C(=O)NCC4CC4)cc3)c2)o1,0.22%
3,Cc1ccc(-c2cc3c(NC(=O)C4CC4)ncnc3o2)cc1,2.35%
4,Cc1cc(O)cc(C)c1/C=C/c1cncc(C(=O)OC(C)(C)C)c1,1.26%
5,COc1ccc(Nc2ncc(-c3ccccc3)o2)cc1OC,-0.52%
6,COC(=O)Nc1nc2ccc(Oc3ccc(NC(=O)Nc4cc(C(F)(F)F)ccc4F)cc3)cc2s1,0.03%
7,O=C1Nc2ccccc2/C1=C1\CCc2cc(O)ccc21,2.69%
8,O=C(Nc1n[nH]c2nnc(-c3cccnc3)cc12)C1CC1,1.05%
9,c1cnn2ncc(-c3ccnc(NCCCN4CCOCC4)n3)c2c1,3.19%
10,Cc1c2ccc(N(C)c3ccnc(Nc4cccc(S(N)(=O)=O)c4)n3)cc2nn1C,17.7%
11,CNC(=O)c1sc(-n2cnc3cc(OC)c(OC)cc32)cc1OCc1ccccc1C(F)(F)F,0.56%
12,CC1=C(C(=O)Nc2ccc3[nH]nc(C)c3c2)C(c2ccc(C(F)(F)F)cc2)CC(=O)N1 (configuration not stated),2.17%
13,Nc1nonc1-c1nc2cnccc2n1C1CC1,3.41% and 1.34%
14,COC(=O)Nc1nc2cc(Oc3ccc(NC(=O)Nc4ccccc4)cc3)ccc2[nH]1,1.34%
15,Nc1nccc(-c2c(-c3ccc(F)cc3)ncn2C2CCNCC2)n1,0.83% and 0.35%
16,COc1cccc(-n2ncc3c(N/N=C/c4ccc(C(=O)NCCN(C)C)cc4)ncnc32)c1,16.8%

row,Compound,inhibition
1,COc1c(C(N)=O)cc(-c2ccc(Cl)cc2)cc1-c1ccc(S(N)(=O)=O)cc1,2.2%
2,Fc1ccc(Nc2nccc(-c3c(-c4ccc(C(F)(F)F)cc4)nn4ncccc34)n2)cc1F,3.18%
3,CCN1CCC(C(=O)Nc2n[nH]c3nnc(-c4cccc(F)c4F)cc23)CC1,0.64%
4,c1ccc(-c2n[nH]cc2-c2ccnc(-c3ccc(OCCn4ccnc4)cc3)c2)nc1,0.8%
5,CS(=O)(=O)CCNCc1ccoc1-c1ccc2ncnc(Nc3ccc(OCc4ccccc4)cc3)c2c1,3.82%
6,CCn1c(-c2nonc2N)nc2cncc(C(=O)NCCNC)c21,3.05%
7,CS(=O)(=O)CCNCc1ccc(-c2ccc3ncnc(Nc4ccc(OCc5ccccc5)cc4)c3c2)o1,7.16%
8,COc1cccc(Nc2nccc(-c3cnn4ncccc34)n2)c1,1.29%
9,CC1(C)CC(n2cnc(-c3ccc(F)cc3)c2-c2ccnc(N)n2)CC(C)(C)N1,0.86%
10,NC(=O)c1ccc2c(-c3ccnc(NCCCO)n3)c(-c3ccc(F)cc3)nn2c1,5.01%
11,CN1CCC(C(=O)Nc2n[nH]c3nc(-c4ccc(O)cc4)c(Br)cc23)CC1,1.28% and 4.74%
12,CS(=O)(=O)Nc1ccc(-c2cc(-c3ccccc3)cc(C(N)=O)c2N)cc1,0.78%
13,CNC(=O)c1ncccc1Nc1nc(Nc2cc3c(cc2OC)CCCN3C(=O)CN(C)C)nc2[nH]ccc12,0.94%
14,O=C(O[C@H]1CN[C@H](C#Cc2cc3ncnc(Nc4ccc5c(ccn5Cc5cc(F)ccc5F)c4)c3s2)C1)N1CCOCC1,1.34%
15,COc1cc(N2CCN(C(C)C)CC2)ccc1Nc1nc(Nc2cccc3ncccc23)c2cc[nH]c2n1,0.54%

# Source: ChEMBL document CHEMBL1961873, “Compounds: GSK PKIS; Assays: Nanosyn kinase panel” (2012)
